Measured values from PubChem BioAssay (Tox21).
Records with an inconclusive call do not appear. Entries that show only a call come without a potency. The source made the active and inactive calls. Calls follow the shape of the full dose curve.

Target: Beta-2 adrenergic receptor (Homo sapiens) (UniProt P07550)
Experiment: Adrenergic beta2 receptor (ADRB2) small molecule agonists, cell-based qHTS assay (AID 1963593);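 also: CHO cells stably overexpressing human ADRB2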
Summary of the method: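 CHO cells stably over-expressing ADRB2 were plated overnight at 37C, then dosed with compounds plus a stimulation mix containing 100uM IBMX and 25uM Ro-20-1724 for 0.5hr at room temperature. cAMP was measured by HTRF competition, 1hr.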

Beta-2 adrenergic receptor (Homo sapiens), sequence (P07550 whole entry, looked up): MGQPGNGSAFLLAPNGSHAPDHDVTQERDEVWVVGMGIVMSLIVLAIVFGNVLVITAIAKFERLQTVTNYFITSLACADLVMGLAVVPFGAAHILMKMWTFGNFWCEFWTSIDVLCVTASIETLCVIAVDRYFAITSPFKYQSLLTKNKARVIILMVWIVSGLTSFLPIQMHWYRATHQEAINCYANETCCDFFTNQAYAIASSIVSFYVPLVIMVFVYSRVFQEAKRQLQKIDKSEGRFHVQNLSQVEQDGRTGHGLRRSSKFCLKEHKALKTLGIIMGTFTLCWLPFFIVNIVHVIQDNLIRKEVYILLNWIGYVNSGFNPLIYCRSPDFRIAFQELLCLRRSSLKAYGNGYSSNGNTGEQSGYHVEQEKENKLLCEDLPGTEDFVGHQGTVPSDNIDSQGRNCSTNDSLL

SMILES	Potency
OC1CCC(C2CCCCC2)CC1 (stereo unspecified)	inactive
O=C(Nc1cccc(C2=NCCN2)c1)Nc1cccc(C2=NCCN2)c1	inactive
CCOC(=O)CCC(=O)OCC	inactive
Cc1ccc2cccnc2c1	inactive
O=S(=O)(O)c1ccc(O)c2ncccc12	inactive
NCC(=O)CCC(=O)O	inactive
SCCCCCCCCS	inactive
CCOC(=O)C(Br)c1ccccc1 (stereo unspecified)	inactive
O=[N+]([O-])c1ccc(CO)cc1	inactive
CC1(C)S[C@@H]2[C@H](NC(=O)C(c3ccccc3)S(=O)(=O)O)C(=O)N2[C@H]1C(=O)O (stereo partly specified)	inactive
CCN(CC)CCOc1ccccc1C(=O)CCc1ccccc1	inactive
C=C(C)C(=O)OCC(O)CO (stereo unspecified)	inactive
CC/C=C\CC/C=C/C(OCC)OCC	inactive
c1ccc(CNc2ncnc3nc[nH]c23)cc1	inactive
O=C(CCN1CCC(c2ccccc2)C1)c1ccc2c(c1)OCCO2 (stereo unspecified)	inactive
C=CN1CCCCCC1=O	inactive
